Laboratory results published in the supplement of paper PMC10849652.
The full data set covers some 8,800 targets. This sample favours those with a hit. About 0.5% of all pairs of compound and target were hits.

Experiments:
Experiment in all cases: log2 fold change, soluble protein after heating vs DMSO (PISA); higher = thermal stabilisation; K562 lysate, 10 uM; active = over 0.2 and 3.5 SD of the protein, either way, in both replicates (recomputed)
vorinostat = compound: O=C(CCCCCCC(=O)Nc1ccccc1)NO [vorinostat]
Method in brief: (§1)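 K562 pellets were dounce-homogenised in PBS pH 7.4 containing 1 mM MgCl2, and the crude extract, at 1 mg/mL protein, was exposed to 10 μM compound for 30 min. Aliquots were heated for 3 min across 48°C-58°C, pooled, brought to 0.5% NP-40 at 4°C and spun at 21,000xg for 90 min, with the supernatant taken as soluble protein. TMTpro 16plex LC-MS/MS with equalised channel sums quantified that protein. Values are log-two fold changes in thermal stability relative to solvent controls, taken from duplicates.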

silmitasertib = compound: O=C(O)c1ccc2c(c1)nc(Nc1cccc(Cl)c1)c1ccncc12 [silmitasertib]
Method in brief: as §1

[1] = compound: NCC(=O)Nc1ccc(-n2nc(C(F)(F)F)cc2-c2ccc3c(ccc4ccccc43)c2)cc1
Method in brief: as §1

[2] = compound: O=C1NC(=O)C(c2cnc3ccccn23)=C1c1cn2c3c(cc(F)cc13)CN(C(=O)N1CCCCC1)CC2
Method in brief: as §1

entospletinib = compound: c1cn2cc(-c3ccc4cn[nH]c4c3)nc(Nc3ccc(N4CCOCC4)cc3)c2n1 [entospletinib]
Method in brief: as §1

ITPR2 (UniProt Q14571)
log2 fold change (vorinostat): -0.965 (active) | log2 fold change (silmitasertib): 0.024 (inactive)

JAK3 (UniProt P52333)
log2 fold change [1]: -0.319 (inactive) | log2 fold change [2]: -0.002 (inactive)

HNRNPD (UniProt D6RF44)
log2 fold change [2]: -0.04 (inactive)

ITPRIP (UniProt Q8IWB1)
log2 fold change (vorinostat): -0.33 (inactive) | log2 fold change (silmitasertib): 0.095 (inactive)

GPLD1 (UniProt P80108)
log2 fold change [2]: 0.366 (inactive)

HNRNPUL1 (UniProt M0R247)
log2 fold change (vorinostat): 0.197 (inactive) | log2 fold change (silmitasertib): -0.037 (inactive)

IPP (UniProt Q9Y573)
Chain of UniProt Q9Y573 (Q9Y573 whole entry, looked up): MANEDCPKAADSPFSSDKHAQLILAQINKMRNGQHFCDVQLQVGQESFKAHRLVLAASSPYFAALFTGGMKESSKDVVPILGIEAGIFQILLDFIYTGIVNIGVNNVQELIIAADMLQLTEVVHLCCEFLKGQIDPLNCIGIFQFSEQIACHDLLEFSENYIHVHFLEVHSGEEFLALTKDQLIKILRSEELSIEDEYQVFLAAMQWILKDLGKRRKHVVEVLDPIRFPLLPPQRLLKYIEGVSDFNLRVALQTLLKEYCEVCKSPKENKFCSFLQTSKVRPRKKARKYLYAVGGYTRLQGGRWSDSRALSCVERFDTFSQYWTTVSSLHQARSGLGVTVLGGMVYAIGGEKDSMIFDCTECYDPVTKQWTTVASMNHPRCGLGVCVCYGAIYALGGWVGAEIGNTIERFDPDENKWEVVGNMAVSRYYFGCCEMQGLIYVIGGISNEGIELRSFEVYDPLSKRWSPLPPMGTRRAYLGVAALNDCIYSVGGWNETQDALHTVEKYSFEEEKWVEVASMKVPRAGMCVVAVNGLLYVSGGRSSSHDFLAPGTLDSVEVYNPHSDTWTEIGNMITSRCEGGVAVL
log2 fold change [1]: 0.04 (inactive) | log2 fold change (vorinostat): -0.633 (active) | log2 fold change (silmitasertib): 0.205 (inactive) | log2 fold change (entospletinib): 0.074 (inactive)

GTPBP6 (UniProt O43824)
log2 fold change [1]: 0.069 (inactive) | log2 fold change (entospletinib): 0.255 (inactive)

HMGA1 isoform 2 (UniProt P17096)
Chain of UniProt P17096 (P17096 whole entry, looked up): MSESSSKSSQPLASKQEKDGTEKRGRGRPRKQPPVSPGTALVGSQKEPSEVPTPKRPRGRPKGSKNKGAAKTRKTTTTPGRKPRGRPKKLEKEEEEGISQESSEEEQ
log2 fold change (vorinostat): 0.205 (inactive) | log2 fold change (silmitasertib): -0.047 (inactive) | log2 fold change [2]: 0.128 (inactive)

IMPDH2 (UniProt H0Y4R1)
log2 fold change [1]: -0.044 (inactive) | log2 fold change [2]: 0.05 (inactive) | log2 fold change (entospletinib): -0.042 (inactive)

HDAC2 (UniProt Q92769)
Chain of UniProt Q92769 (Q92769 whole entry, looked up): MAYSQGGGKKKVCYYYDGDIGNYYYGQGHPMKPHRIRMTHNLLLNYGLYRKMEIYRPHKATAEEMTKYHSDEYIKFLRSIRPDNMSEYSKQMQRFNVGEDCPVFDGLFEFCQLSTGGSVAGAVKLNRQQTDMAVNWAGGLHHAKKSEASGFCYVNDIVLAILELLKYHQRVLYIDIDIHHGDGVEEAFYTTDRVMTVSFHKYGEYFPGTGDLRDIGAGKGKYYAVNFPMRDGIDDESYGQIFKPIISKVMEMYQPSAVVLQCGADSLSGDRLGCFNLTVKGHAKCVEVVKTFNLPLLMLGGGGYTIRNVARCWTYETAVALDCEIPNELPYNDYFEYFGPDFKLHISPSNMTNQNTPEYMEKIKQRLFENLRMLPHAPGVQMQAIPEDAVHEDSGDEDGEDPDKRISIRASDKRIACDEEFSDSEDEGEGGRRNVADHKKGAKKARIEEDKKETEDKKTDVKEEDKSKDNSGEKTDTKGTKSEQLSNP
log2 fold change [1]: 0.001 (inactive) | log2 fold change (silmitasertib): -0.002 (inactive) | log2 fold change [2]: 0.057 (inactive) | log2 fold change (entospletinib): -0.005 (inactive)

IARS (UniProt P41252)
Chain of UniProt P41252 (P41252 whole entry, looked up): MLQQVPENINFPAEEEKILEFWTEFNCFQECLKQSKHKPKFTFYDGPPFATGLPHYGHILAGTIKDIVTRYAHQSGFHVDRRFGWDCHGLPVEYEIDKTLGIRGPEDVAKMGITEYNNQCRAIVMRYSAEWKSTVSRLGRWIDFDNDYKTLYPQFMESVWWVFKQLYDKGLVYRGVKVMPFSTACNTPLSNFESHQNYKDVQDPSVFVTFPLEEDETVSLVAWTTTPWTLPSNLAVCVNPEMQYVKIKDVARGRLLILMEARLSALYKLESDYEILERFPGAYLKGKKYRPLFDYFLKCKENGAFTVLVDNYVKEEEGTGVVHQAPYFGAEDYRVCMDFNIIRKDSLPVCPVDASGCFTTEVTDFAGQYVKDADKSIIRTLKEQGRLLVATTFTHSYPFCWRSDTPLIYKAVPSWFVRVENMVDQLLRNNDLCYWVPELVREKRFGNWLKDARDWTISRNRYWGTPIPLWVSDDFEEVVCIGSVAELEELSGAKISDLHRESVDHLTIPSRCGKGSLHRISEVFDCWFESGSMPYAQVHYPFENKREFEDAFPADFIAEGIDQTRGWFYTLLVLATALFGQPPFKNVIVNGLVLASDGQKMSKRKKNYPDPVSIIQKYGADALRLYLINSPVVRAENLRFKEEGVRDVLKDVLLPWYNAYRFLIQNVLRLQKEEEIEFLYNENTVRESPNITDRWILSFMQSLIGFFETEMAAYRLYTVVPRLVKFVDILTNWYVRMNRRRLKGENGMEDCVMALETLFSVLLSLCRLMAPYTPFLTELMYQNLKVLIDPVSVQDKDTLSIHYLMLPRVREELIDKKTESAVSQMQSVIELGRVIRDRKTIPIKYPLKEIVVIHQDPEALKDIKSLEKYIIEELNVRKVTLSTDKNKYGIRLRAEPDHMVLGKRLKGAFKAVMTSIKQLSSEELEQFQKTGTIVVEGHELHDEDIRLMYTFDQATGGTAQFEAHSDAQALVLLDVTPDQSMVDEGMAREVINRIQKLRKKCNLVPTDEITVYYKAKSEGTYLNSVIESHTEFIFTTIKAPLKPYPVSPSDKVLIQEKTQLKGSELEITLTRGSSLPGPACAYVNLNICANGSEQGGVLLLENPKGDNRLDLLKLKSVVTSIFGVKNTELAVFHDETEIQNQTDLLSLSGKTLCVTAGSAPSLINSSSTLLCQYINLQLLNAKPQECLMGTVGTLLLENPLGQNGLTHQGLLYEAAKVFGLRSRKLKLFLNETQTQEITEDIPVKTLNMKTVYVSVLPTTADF
log2 fold change [1]: 0.014 (inactive) | log2 fold change (vorinostat): -0.325 (active) | log2 fold change (silmitasertib): 0.046 (inactive) | log2 fold change [2]: -0.008 (inactive) | log2 fold change (entospletinib): 0.031 (inactive)

ITGB1BP2 (UniProt Q9UKP3)
log2 fold change [1]: 0.053 (inactive) | log2 fold change (entospletinib): 0.107 (inactive)

HOMER3 (UniProt Q9NSC5)
log2 fold change [2]: -0.022 (inactive)

HDGFL2 isoform 2 (UniProt Q7Z4V5)
Chain of UniProt Q7Z4V5 (Q7Z4V5 whole entry, looked up): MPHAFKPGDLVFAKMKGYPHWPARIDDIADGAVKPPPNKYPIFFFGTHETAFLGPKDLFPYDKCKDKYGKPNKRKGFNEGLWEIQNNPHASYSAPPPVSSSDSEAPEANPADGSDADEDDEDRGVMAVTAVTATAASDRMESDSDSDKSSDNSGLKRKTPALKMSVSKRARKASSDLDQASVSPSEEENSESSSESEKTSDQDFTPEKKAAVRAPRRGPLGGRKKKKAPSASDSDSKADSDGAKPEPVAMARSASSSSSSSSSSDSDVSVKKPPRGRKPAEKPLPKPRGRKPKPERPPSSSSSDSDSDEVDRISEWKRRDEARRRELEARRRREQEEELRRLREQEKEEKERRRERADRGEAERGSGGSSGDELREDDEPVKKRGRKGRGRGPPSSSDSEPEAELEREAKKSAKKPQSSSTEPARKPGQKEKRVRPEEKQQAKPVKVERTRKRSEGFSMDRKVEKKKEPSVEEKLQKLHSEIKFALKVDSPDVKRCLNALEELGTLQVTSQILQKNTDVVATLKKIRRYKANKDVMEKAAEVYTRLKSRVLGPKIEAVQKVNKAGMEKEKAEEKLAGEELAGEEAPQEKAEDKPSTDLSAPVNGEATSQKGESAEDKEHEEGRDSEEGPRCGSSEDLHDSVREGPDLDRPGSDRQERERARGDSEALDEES
log2 fold change [1]: 0.02 (inactive) | log2 fold change (vorinostat): 0.117 (inactive) | log2 fold change (silmitasertib): -0.013 (inactive) | log2 fold change [2]: 0.01 (inactive) | log2 fold change (entospletinib): -0.012 (inactive)

GTF3C5 isoform 3 (UniProt Q9Y5Q8)
Chain of UniProt Q9Y5Q8 (Q9Y5Q8 whole entry, looked up): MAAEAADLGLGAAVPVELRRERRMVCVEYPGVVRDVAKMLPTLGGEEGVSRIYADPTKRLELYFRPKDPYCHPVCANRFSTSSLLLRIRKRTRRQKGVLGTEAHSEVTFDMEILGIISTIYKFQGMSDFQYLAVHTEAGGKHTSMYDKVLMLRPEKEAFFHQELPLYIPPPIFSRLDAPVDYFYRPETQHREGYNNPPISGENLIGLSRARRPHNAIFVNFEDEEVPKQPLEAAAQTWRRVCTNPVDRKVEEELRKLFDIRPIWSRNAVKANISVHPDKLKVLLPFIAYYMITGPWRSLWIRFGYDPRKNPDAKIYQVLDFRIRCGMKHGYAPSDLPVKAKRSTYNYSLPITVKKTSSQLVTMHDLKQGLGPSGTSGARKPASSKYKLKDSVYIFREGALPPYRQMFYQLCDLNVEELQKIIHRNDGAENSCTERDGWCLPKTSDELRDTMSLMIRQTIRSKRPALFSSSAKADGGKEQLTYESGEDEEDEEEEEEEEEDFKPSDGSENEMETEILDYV
log2 fold change [1]: 0.002 (inactive) | log2 fold change (vorinostat): -0.296 (active) | log2 fold change (silmitasertib): 0.016 (inactive) | log2 fold change [2]: 0.04 (inactive) | log2 fold change (entospletinib): -0.021 (inactive)

IRF2BP1 (UniProt Q8IU81)
Chain of UniProt Q8IU81 (Q8IU81 whole entry, looked up): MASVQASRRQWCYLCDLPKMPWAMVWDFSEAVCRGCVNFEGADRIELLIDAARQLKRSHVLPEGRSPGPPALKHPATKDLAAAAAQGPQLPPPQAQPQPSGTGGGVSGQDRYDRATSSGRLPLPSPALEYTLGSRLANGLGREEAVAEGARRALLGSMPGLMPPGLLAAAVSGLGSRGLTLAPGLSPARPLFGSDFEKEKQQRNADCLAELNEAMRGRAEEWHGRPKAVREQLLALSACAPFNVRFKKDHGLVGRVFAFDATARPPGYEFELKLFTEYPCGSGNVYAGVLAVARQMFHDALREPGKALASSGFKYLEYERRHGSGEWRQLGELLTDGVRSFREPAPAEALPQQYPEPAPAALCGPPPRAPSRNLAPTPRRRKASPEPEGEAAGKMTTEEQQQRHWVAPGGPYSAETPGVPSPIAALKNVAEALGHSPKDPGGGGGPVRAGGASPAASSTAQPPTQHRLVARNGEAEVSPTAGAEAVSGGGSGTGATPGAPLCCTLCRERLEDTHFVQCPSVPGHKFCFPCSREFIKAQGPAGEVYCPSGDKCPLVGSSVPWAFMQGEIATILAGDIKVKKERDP
log2 fold change [1]: 0.021 (inactive) | log2 fold change (vorinostat): -0.4 (active) | log2 fold change (silmitasertib): -0.003 (inactive) | log2 fold change [2]: -0.03 (inactive) | log2 fold change (entospletinib): 0.01 (inactive)

GNB4 (UniProt Q9HAV0)
Chain of UniProt Q9HAV0 (Q9HAV0 whole entry, looked up): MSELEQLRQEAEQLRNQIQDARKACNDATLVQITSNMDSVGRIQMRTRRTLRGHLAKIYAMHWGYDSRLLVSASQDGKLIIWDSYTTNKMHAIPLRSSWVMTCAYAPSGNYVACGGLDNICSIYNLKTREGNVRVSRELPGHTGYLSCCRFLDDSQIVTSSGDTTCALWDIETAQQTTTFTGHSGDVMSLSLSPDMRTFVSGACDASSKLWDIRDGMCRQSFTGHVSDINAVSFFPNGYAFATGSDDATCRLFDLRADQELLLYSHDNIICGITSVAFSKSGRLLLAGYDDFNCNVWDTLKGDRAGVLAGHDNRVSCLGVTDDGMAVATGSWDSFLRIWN
log2 fold change (vorinostat): 0.006 (inactive) | log2 fold change (silmitasertib): 0.017 (inactive) | log2 fold change [2]: -0.059 (inactive) | log2 fold change (entospletinib): 0.029 (inactive)

GSTM2 (UniProt P28161)
Chain of UniProt P28161 (P28161 whole entry, looked up): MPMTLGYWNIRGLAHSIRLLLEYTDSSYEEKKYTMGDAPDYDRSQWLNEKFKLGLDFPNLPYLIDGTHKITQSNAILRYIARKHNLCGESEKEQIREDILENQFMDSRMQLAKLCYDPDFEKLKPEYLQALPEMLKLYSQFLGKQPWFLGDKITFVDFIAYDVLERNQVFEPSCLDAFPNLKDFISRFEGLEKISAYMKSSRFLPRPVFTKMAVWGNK
log2 fold change [1]: 0.017 (inactive) | log2 fold change (vorinostat): 0.323 (active) | log2 fold change (silmitasertib): 0.378 (active) | log2 fold change (entospletinib): 0.044 (inactive)

INTS3 (UniProt Q68E01)
log2 fold change [1]: 0.049 (inactive) | log2 fold change (vorinostat): -0.244 (active) | log2 fold change (silmitasertib): 0.015 (inactive) | log2 fold change [2]: -0.063 (inactive) | log2 fold change (entospletinib): 0.009 (inactive)
